Active and inactive are the calls of the source. Rule for the calls: active = hit-call score of the fitted dose curve at least 0.9, where 1 is the maximum; inactive = score below 0.9.
Experiments:
Conditions in all cases: mRNA level, 48 h; actives raise or lower the signal
[1] = read-out: Bcl-2 (BID) gene, BID (gene 637); assay: LTEA_HepaRG_BID: Life Technologies and Expression Analysis (LTEA) Assay for Bcl-2 (BID) gene using HepaRG (AID 2283476)
Outline: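 Gain or loss of BID expression is fitted relative to 0.5% DMSO vehicle. Human HepaRG liver cells received a 48 h chemical exposure over an eight-point concentration range.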

[2] = read-out: Caspase-3 (Homo sapiens) (UniProt P42574); assay: LTEA_HepaRG_CASP3: Life Technologies and Expression Analysis (LTEA) Assay for cysteine-aspartic acid protease (CASP3) using HepaRG (AID 2283477)
Outline: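 Transcript-level assay: CASP3 mRNA in human HepaRG after 48 h treatment, eight half-log concentrations from 100 uM in 0.5% DMSO, quantified by qRT-PCR.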

[3] = read-out: Cytochrome P450 (CYP1A2), CYP1A2 (gene 1544); assay: LTEA_HepaRG_CYP1A2: Life Technologies and Expression Analysis (LTEA) Assay for Cytochrome P450 (CYP1A2) using HepaRG (AID 2283479)
Outline: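 In duplicate wells, HepaRG cultures maintained in 0.5% DMSO were treated 48 h across an 8-point, half-log series topping at 100 uM; phenobarbital (1 mM) served as induction control. Expression was read by qRT-PCR.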

[4] = read-out: cysteine-aspartic acid protease (CASP8), CASP8 (gene 841); assay: LTEA_HepaRG_CASP8: Life Technologies and Expression Analysis (LTEA) Assay for cysteine-aspartic acid protease (CASP8) using HepaRG (AID 2283480)
Outline: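 Differentiated HepaRG cells in serum-free induction medium, 48 h exposure, eight-point half-log series from 100 uM in 0.5% DMSO, duplicates. CASP8 mRNA by qRT-PCR, normalized to ACTB, GAPDH, POLR2A; bidirectional fit versus DMSO.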

[5] = read-out: Cytochrome P450 (CYP2B6), CYP2B6 (gene 1555); assay: LTEA_HepaRG_CYP2B6: Life Technologies and Expression Analysis (LTEA) Assay for Cytochrome P450 (CYP2B6) using HepaRG (AID 2283481)
Outline: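 Human HepaRG, 48 h dosing, 0.5% DMSO vehicle, top dose 100 uM. CYP2B6 transcript by qRT-PCR, housekeeping-normalized, bidirectional curve fit.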

[6] = read-out: Cytochrome P450 2C19 (Homo sapiens) (UniProt P33261); assay: LTEA_HepaRG_CYP2C19: Life Technologies and Expression Analysis (LTEA) Assay for CYP2C19 using HepaRG (AID 2283482)
Outline: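 Endpoint: CYP2C19 mRNA change, bidirectional fit vs 0.5% DMSO. Cells: HepaRG, 48 h exposure, eight-point series topping at 100 uM. Quantitation: qRT-PCR normalized to ACTB, GAPDH, POLR2A.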

[7] = read-out: CYP2C8 (gene 1558); assay: LTEA_HepaRG_CYP2C8: Life Technologies and Expression Analysis (LTEA) Assay for CYP2C8 using HepaRG (AID 2283483)
Outline: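 Differentiated HepaRG cells in serum-free induction medium exposed 48 h in duplicate to 8 half-log concentrations from 100 uM in 0.5% DMSO. CYP2C8 mRNA by qRT-PCR normalized to ACTB, GAPDH, POLR2A; bidirectional fit versus DMSO.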

[8] = read-out: CYP2C9 (gene 1559); assay: LTEA_HepaRG_CYP2C9: Life Technologies and Expression Analysis (LTEA) Assay for CYP2C9 using HepaRG (AID 2283484)
Outline: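 Differentiated human HepaRG cells in serum-free induction medium were exposed 48 h to chemicals in 8-point half-log series from 100 uM (0.5% DMSO), in duplicate. CYP2C9 mRNA was measured by qRT-PCR, normalized to ACTB/GAPDH/POLR2A, with bidirectional fitting versus DMSO.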

[9] = read-out: CYP2E1 (gene 1571); assay: LTEA_HepaRG_CYP2E1: Life Technologies and Expression Analysis (LTEA) Assay for CYP2E1 using HepaRG (AID 2283485)
Outline: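 Differentiated HepaRG cells were treated in duplicate for 48 h with chemicals in 0.5% DMSO, from 100 uM downward in half-log dilutions. RNA was then analysed by qRT-PCR for CYP2E1 induction or loss.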

[10] = read-out: CYP4A11 (gene 1579); assay: LTEA_HepaRG_CYP4A11: Life Technologies and Expression Analysis (LTEA) Assay for CYP4A11 using HepaRG (AID 2283486)
Outline: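 Human hepatic HepaRG cultures receive duplicate 48 h exposures across a concentration-response series topping at 100 uM. Expression changes in CYP4A11 are measured by qRT-PCR relative to DMSO controls.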

[11] = read-out: Cytochrome P450 3A4 (Homo sapiens) (UniProt P08684); assay: LTEA_HepaRG_CYP3A4: Life Technologies and Expression Analysis (LTEA) Assay for CYP3A4 using HepaRG (AID 2283487)
Outline: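 Differentiated HepaRG cells, plated 48 h, then dosed 48 h in serum-free induction medium with 0.5% DMSO, 8 half-log concentrations up to 100 uM, duplicate. CYP3A4 mRNA by qRT-PCR, normalized to ACTB/GAPDH/POLR2A; bidirectional fit versus DMSO.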

[12] = read-out: DNA damage-inducible transcript 3 (DDIT3), DDIT3 (gene 1649); assay: LTEA_HepaRG_DDIT3: Life Technologies and Expression Analysis (LTEA) Assay for DNA damage-inducible transcript 3 (DDIT3) using HepaRG (AID 2283488)
Outline: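 Changes in DDIT3 transcript, in either direction relative to 0.5% DMSO vehicle, were quantified by TaqMan qRT-PCR after 48 h chemical exposure of HepaRG cells at 8 concentrations, maximum 100 uM.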

[13] = read-out: Pro-epidermal growth factor (Homo sapiens) (UniProt P01133); assay: LTEA_HepaRG_EGF: Life Technologies and Expression Analysis (LTEA) Assay for Epidermal growth factor (EGF) using HepaRG (AID 2283489)
Outline: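 Concentration-response mRNA assay: HepaRG cells dosed 48 h (max 100 uM, 0.5% DMSO), EGF measured by qRT-PCR and normalized to ACTB/GAPDH/POLR2A.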

[14] = read-out: Early growth response protein 1 (EGR1) transcription factor, EGR1 (gene 1958); assay: LTEA_HepaRG_EGR1: Life Technologies and Expression Analysis (LTEA) Assay for Early growth response protein 1 (EGR1) transcription factor using HepaRG (AID 2283490)
Outline: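 Differentiated HepaRG cells in serum-free induction medium exposed 48 hours, duplicate, to 8 half-log concentrations up to 100 uM in 0.5% DMSO. EGR1 mRNA measured by TaqMan qRT-PCR, normalized to ACTB, GAPDH, POLR2A; bidirectional fit versus DMSO.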

[15] = read-out: Ezrin (EZR), EZR (gene 7430); assay: LTEA_HepaRG_EZR: Life Technologies and Expression Analysis (LTEA) Assay for Ezrin (EZR) using HepaRG (AID 2283491)
Outline: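 EZR transcript levels came from Fluidigm qRT-PCR and were normalized to three housekeeping genes after 48 h chemical exposure of HepaRG cells. Dosing used an 8-point half-log series with a 100 uM top concentration in 0.5% DMSO, tested in duplicate; both directions were fitted versus vehicle.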

[16] = read-out: Cytochrome P450 3A7 (Homo sapiens) (UniProt P24462); assay: LTEA_HepaRG_CYP3A7: Life Technologies and Expression Analysis (LTEA) Assay for CYP3A7 using HepaRG (AID 2283492)
Outline: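 qRT-PCR of CYP3A7 in HepaRG lysates after 48 h treatment; concentration-response (8 points, max 100 uM) analysed bidirectionally relative to 0.5% DMSO controls.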

[17] = read-out: CYP3A5 (gene 1577); assay: LTEA_HepaRG_CYP3A5: Life Technologies and Expression Analysis (LTEA) Assay for CYP3A5 using HepaRG (AID 2283493)
Outline: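 mRNA induction or loss of CYP3A5 assessed in HepaRG after 48 h dosing, 100 uM top concentration, duplicate wells; TaqMan qRT-PCR with ACTB, GAPDH, POLR2A normalization; 0.5% DMSO as negative control.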

[18] = read-out: Fatty Acid-Binding Protein 1 (FABP1), FABP1 (gene 2168); assay: LTEA_HepaRG_FABP1: Life Technologies and Expression Analysis (LTEA) Assay for Fatty Acid-Binding Protein 1 (FABP1) using HepaRG (AID 2283494)
Outline: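 Differentiated human HepaRG cells exposed 48 h in serum-free induction medium to eight half-log concentrations up to 100 uM (0.5% DMSO), duplicate. FABP1 mRNA by qRT-PCR, normalised to ACTB, GAPDH, POLR2A; bidirectional fitting against DMSO.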

[19] = read-out: Cytochrome P450 4A22 (Homo sapiens) (UniProt Q5TCH4); assay: LTEA_HepaRG_CYP4A22: Life Technologies and Expression Analysis (LTEA) Assay for Cytochrome P450 4A22 (CYP4A22) using HepaRG (AID 2283495)
Outline: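 Concentration-response (8 points, max 100 uM, 0.5% DMSO) in human HepaRG liver cells after 48 h exposure. CYP4A22 mRNA by TaqMan qRT-PCR with housekeeping-gene normalization.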

[20] = read-out: Cytochrome P450 (CYP24A1), CYP24A1 (gene 1591); assay: LTEA_HepaRG_CYP24A1: Life Technologies and Expression Analysis (LTEA) Assay for Cytochrome P450 (CYP24A1) using HepaRG (AID 2283478)
Outline: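 Gene expression of CYP24A1 by TaqMan qRT-PCR in HepaRG after 48 h treatment, highest concentration 100 uM; activity fitted in both directions relative to DMSO vehicle.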

Measured: AC50

Sequence of Cytochrome P450 3A4 (Homo sapiens) (P08684 whole entry, looked up): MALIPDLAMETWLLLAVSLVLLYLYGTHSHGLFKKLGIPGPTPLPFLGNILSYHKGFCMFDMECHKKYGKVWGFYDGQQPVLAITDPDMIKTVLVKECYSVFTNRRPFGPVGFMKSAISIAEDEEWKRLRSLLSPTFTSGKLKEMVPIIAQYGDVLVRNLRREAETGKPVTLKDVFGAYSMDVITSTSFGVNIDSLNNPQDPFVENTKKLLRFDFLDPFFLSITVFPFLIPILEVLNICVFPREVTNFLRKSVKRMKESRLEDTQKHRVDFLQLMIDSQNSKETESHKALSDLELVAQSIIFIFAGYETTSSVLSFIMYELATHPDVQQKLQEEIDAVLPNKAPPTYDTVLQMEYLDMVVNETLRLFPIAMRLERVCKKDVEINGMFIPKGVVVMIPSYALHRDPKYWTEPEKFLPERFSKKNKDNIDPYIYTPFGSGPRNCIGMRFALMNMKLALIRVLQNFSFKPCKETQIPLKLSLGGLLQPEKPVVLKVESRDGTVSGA
Sequence of Cytochrome P450 3A7 (Homo sapiens) (P24462 whole entry, looked up): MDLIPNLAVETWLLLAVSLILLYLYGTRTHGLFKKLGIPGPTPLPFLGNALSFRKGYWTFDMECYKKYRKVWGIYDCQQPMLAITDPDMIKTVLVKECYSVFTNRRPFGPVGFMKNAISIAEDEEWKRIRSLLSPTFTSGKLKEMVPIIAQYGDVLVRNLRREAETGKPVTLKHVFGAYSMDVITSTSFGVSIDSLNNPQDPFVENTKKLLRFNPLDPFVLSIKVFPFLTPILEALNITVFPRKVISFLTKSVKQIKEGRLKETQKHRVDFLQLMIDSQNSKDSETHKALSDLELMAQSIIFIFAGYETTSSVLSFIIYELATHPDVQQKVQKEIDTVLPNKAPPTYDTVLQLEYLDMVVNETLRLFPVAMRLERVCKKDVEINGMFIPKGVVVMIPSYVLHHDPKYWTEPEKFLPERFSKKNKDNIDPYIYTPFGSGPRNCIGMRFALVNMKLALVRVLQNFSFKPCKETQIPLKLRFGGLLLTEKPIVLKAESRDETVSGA
Sequence of Caspase-3 (Homo sapiens) (P42574 whole entry, looked up): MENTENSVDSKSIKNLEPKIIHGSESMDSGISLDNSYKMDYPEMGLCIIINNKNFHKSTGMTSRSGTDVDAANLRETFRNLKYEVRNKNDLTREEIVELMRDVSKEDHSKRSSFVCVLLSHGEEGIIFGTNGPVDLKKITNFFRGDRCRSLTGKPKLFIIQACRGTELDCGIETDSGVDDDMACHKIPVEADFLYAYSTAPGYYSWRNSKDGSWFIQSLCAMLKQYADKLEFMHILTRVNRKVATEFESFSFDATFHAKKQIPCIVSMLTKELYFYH
Sequence of Cytochrome P450 2C19 (Homo sapiens) (P33261 whole entry, looked up): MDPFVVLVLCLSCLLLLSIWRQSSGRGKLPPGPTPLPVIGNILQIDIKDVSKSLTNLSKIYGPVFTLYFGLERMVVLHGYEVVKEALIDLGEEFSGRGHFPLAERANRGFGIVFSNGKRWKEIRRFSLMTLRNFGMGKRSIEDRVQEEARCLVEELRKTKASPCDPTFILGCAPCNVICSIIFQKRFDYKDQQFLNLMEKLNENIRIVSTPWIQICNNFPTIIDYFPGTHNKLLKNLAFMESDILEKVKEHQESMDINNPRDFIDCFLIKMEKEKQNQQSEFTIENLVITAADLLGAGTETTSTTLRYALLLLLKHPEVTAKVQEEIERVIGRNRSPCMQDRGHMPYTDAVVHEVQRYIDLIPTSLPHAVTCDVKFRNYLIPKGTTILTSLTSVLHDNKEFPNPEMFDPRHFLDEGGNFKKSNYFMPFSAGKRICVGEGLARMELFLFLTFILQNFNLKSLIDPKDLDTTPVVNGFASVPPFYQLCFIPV

Clc1ccc(C(Cl)(Cl)Cl)cc1
not listed: [20]
inactive: all other assays above

CCC(C)c1cc([N+](=O)[O-])cc([N+](=O)[O-])c1O (centres undefined)
inactive: [2]
active: [1] 2.42 µM | [3] 2.66 µM | [4] 4 µM | [5] 1.32 µM | [6] 2.12 µM | [7] 2.6 µM | [8] 1.71 µM | [9] 1.22 µM | [10] 2.78 µM | [11] 2.37 µM | [12] 5.95 µM | [13] 1.97 µM | [14] 17.1 µM | [15] 3.74 µM | [16] 1.57 µM | [17] 15.5 µM | [18] 1.27 µM | [19] 2.35 µM

Cc1ccccc1[N+](=O)[O-]
active: [5] 13.9 µM
not listed: [11]
inactive: all other assays above

O=S(=O)(O)C(F)(F)C(F)(F)C(F)(F)C(F)(F)F
active: [5] 52.5 µM
not listed: [11]
inactive: all other assays above

ClC(Cl)=C(c1ccc(Cl)cc1)c1ccc(Cl)cc1
active: [5] 1.59 µM | [6] 7.61 µM | [7] 3.63 µM | [9] 50.7 µM | [16] 8.96 µM | [18] 50 µM
not listed: [11]
inactive: all other assays above

Cc1cccc(C)c1N
active: [5] 19.3 µM | [15] 0.364 µM
not listed: [20]
inactive: all other assays above
